According to PubChem BioAssay AID1159580 (chemical genetic matrix, 2015):
In all, about 5,500 compounds went through this assay and about 2,000 (36%) were called active. About 18% were inconclusive and are not listed. No stated cut-off is given here; in the data, active means normalized growth mostly below about 0.91 (no sharp cut-off); inconclusive means no clear call, values can overlap the other calls; inactive means mostly above about 0.92. The list shows a part of the results.

Assay: chemical genetic growth profiling, strain panel (AID 1159580);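 further: tested at 20 µM; growth read once vehicle control cultures reached saturation at 30 °C; 1 = growth at the plate median or of vehicle wells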
Settings: S. cerevisiae deletion strains, growth OD

Measured: normalized growth

O=[N+]([O-])c1ccc2nsnc2c1
inactive: locus YDR150W, strain NUM1, stronger effect = lower value 0.825 | locus YGR229C, strain SMI1, stronger effect = lower value 0.979 | locus YLR039C, strain RIC1, stronger effect = lower value 0.795 | locus YLR262C, strain YPT6, stronger effect = lower value 0.83 | locus YNL322C, strain KRE1, stronger effect = lower value 0.999
active: locus YAL013W, strain DEP1, stronger effect = lower value 0.836 | locus YBR229C, strain ROT2, stronger effect = lower value 0.643 | locus YDL101C, strain DUN1, stronger effect = lower value 0.583 | locus YEL061C, strain CIN8, stronger effect = lower value 0.626 | locus YGR078C, strain PAC10, stronger effect = lower value 0.699 | locus YHR030C, strain SLT2, stronger effect = lower value 0.109 | locus YHR087W, strain rtc3, stronger effect = lower value 0.649 | locus YJR043C, strain POL32, stronger effect = lower value 0.828 | locus YJR075W, strain HOC1, stronger effect = lower value 0.55 | locus YKL190W, strain CNB1, stronger effect = lower value 0.604 | locus YLR058C, strain SHM2 (second series), stronger effect = lower value 0.824 | locus YLR085C, strain ARP6, stronger effect = lower value 0.227 | locus YML094W, strain GIM5, stronger effect = lower value 0.533 | locus YMR219W, strain ESC1, stronger effect = lower value 0.833 | locus YMR263W, strain SAP30, stronger effect = lower value 0.8 | locus YNL128W, strain TEP1, stronger effect = lower value 0.304 | locus YNL153C, strain GIM3, stronger effect = lower value 0.738 | locus YNL298W, strain CLA4 (second series), stronger effect = lower value 0.361 | locus YNR030W, strain Alg12, stronger effect = lower value 0.534 | locus YOL006C, strain TOP1, stronger effect = lower value 0.496 | locus YPL055C, strain LGE1, stronger effect = lower value 0.805 | locus YPL241C, strain CIN2, stronger effect = lower value 0.286 | locus YPR135W, strain CTF4, stronger effect = lower value 0.233
